Results published in ChEMBL document CHEMBL3988442, “University of Dundee, Small-Polar-MMV Screening Library” (2021).
The whole screen tested about 48,000 compounds, of which about 13,000 (27%) showed an effect of 50% or more. Some of the results follow.

Tested on: Wolbachia pipientis
Assay: Anti-Wolbachia Cell-Based Screen
Format: functional
Parameters: scale not given: in the data most compounds retested in dose-response had high values
Conditions: 5 µM

Structure (SMILES)	Percent Effect [%]
COCCCC1(C(=O)O)CCCN(C(=O)c2ccc(C(C)C)[nH]c2=O)C1 (stereo not drawn)	4.25
O=C(O)C(F)(F)F.O=S(=O)(C1CC1)N1C[C@@H]2CN(Cc3ccoc3)CCO[C@@H]2C1	10.49
O=C(c1ccsc1)N1CCCC(c2cc(C(F)(F)F)[nH]n2)C1 (stereo not drawn)	0.1242
COCC1COCCC12CCN(C(=O)CC1=CCCCC1)CC2 (stereo not drawn)	-25.41
CN(CCOc1cccc(S(C)(=O)=O)c1)CC(F)F	95.25
CC(C)[C@H]1COC(=O)N1Cc1nccn1C1CC1	4.052
COc1ccc(C)cc1C(C(=O)O)N1CCN(Cc2ccccn2)CC1 (stereo not drawn)	-8.065
CC(C)c1nnc(NCc2cc3n(n2)CCN(C2CCCCC2)C3)s1	8.692
O=C(NCCn1ccnc1)c1csc2c1CCCC2	1.844
O=C(O)C(F)(F)F.O=C(O)C(F)(F)F.c1cc(C2CC2)n2cnc(C3CN(Cc4ccncc4)CCO3)c2c1 (stereo not drawn)	5.365
O=C([C@H]1CCCO1)N1Cc2nccn2CC(COc2cccnc2)C1 (stereo partly drawn)	99.26
CCN(CC)C(=O)c1nc2c(s1)CCN(C(=O)CCC(=O)OC)CC2	-10.26
CC(C)C[C@@H]1N[C@H](C(=O)NC(C)C)Cc2c[nH]c3cccc1c23	-15.72
CCOC[C@H]1CC[C@H]2[C@H](CCN2C(=O)c2ccncc2F)O1.O=C(O)C(F)(F)F	0.195
Cc1cnc(CN(C)C2CCN(Cc3ccccc3C#N)C2)o1 (stereo not drawn)	18.72
Cc1cc(F)ccc1-n1cc(O)c(C(N)=O)n1	117.5
Cc1cncc(C2CCCN(C(=O)c3cn(C)nc3C)C2)n1 (stereo not drawn)	117.2
CCNc1nc(C)c(C(=O)N2CCN(c3ncccc3C)CC2)s1	-16.27
CN1CCC(N(C)C[C@H]2CC[C@@H](Cc3cccc(O)c3)O2)CC1	-5.981
O=C(Cc1ccsc1)NC1CCc2c(ccc(=O)n2CC2CC2)C1 (stereo not drawn)	-22.09
CN(C)C(=O)c1cccc(CN2CCOC(Cn3cncn3)C2)c1 (stereo not drawn)	102.1
COCCN1CCCC(O)(CN2CCN(c3cc(C)ccn3)CC2)C1=O (stereo not drawn)	-13.95
OCC1CCCN1c1cc(NCc2ccsc2)ncn1 (stereo not drawn)	106
CC(=O)N1CCC2(CCN(CC3CCCCC3)C2)CC1	-14.93
CSc1nc2cc(C)n(CC(=O)Nc3nccs3)c2c(=O)n1CC(C)C	-4.494
CNC(=O)CN1CCC(CN(C)Cc2ccccc2N(C)C)CC1	105.8

Structure (SMILES)	Percent Effect [%]
CCc1ccc2nc(NCCOCCO)cc(C)c2c1	107.5
COc1cc(-c2nc3c([nH]2)CCCNC3=O)cc(OC)c1OC	91
Cn1ccc(CN2CCC(OCCc3ccccc3)CC2)cc1=O	4.919
Cc1nn(C)c(Cl)c1C1CCCN1C(=O)c1ccoc1C (stereo not drawn)	103.1
COc1cc2c(cc1-c1nc3c(cnn3C(C)C3CC3)[nH]1)OCO2 (stereo not drawn)	-2.531
CCn1nc(C)cc1C(=O)OCCNc1ncnc2ccccc12	-8.299
O=C(Nc1cnccn1)[C@H]1C[C@H]2OCC[C@H]2N(c2ncc(F)cn2)C1	2.565
COc1cccc(CCNC(=O)CN2CCCC2c2noc(C)n2)c1 (stereo not drawn)	-3.314
Cn1c(=O)[nH]c(=O)n2c(CC(=O)Nc3ccccc3)cnc12	114.1
O=C(O)C(F)(F)F.c1cnn(Cc2cn3c(n2)CN(Cc2nccs2)CC3)c1	25.66
CN(C)S(=O)(=O)N1CCCC(CCC(=O)Nc2ccc(Cl)cc2)C1 (stereo not drawn)	1.788
Cc1cc(C[S+]([O-])CC(=O)NCc2cccs2)no1 (stereo not drawn)	-0.248
Cc1nc(-c2ccccc2)n(CC(=O)NC(C)C2CC2)n1 (stereo not drawn)	-16.22
Cc1cncc(C(=O)N2CCNCC2C(=O)NCc2ccncc2)c1 (stereo not drawn)	-0.08971
CN1CCC(n2nc(CC3CC3)nc2-c2ccc(F)cc2Cl)CC1	106.3
CNC(=O)C1(c2cnccn2)CCCN1C(=O)c1ccn(C)n1 (stereo not drawn)	-6.037
CCOCc1ccccc1NC(=O)NC1CCN(CC(F)(F)F)C1 (stereo not drawn)	4.433
COc1ccc(OC)c(C(O)CNC(=O)Nc2ccc(F)cc2F)c1 (stereo not drawn)	81.01
O=C(Nc1cccc(N2CCN(CC3CC3)CC2)c1)N1CCCC1	0.3876
Cc1cnn(CC2CCCN2CC(=O)Nc2cc(C)on2)c1 (stereo not drawn)	104.6
CC[C@H]1CN(C(=O)c2cccnc2)CC[C@H]1CC(=O)NC1CC1	4.498
COCCOc1ncccc1CNC(=O)N1CCOCC1	-0.8625
CC(CNCC1(S(C)(=O)=O)CCOCC1)c1ccc(F)cc1 (stereo not drawn)	6.37
CCC(CC)(CC)NC(=O)Nc1nnc(-c2ccccn2)s1	-4.465
CCn1nccc1CN(C)C(=O)Cn1nc(C)c(C)c1C	98.15
COc1cc2ncn(CC(=O)NCCCN(C)C)c(=O)c2cc1OC	7.86

Structure (SMILES)	Percent Effect [%]
COCCN(C)C[C@@H]1CN(c2nc(C)cc(C)n2)C[C@@H]1CO	106.7
Cc1ccc(N2CCC(NC(C)c3cccs3)CC2)nc1 (stereo not drawn)	-4.773
CN1CCO[C@H]2CN(S(=O)(=O)c3ccc(C#N)cc3)C[C@H]21.O=C(O)C(F)(F)F	-17.08
OCC1CCCCN1CCCNCc1cc(O)c2cc(F)ccc2n1 (stereo not drawn)	13.42
NC(=O)N1CCCC1COC(=O)c1cc(F)ccc1F (stereo not drawn)	-4.772
Cc1ccc(CN(C(=O)NCc2nnc3n2CCCCC3)C2CC2)o1	2.122
COc1ccc([C@@H]2NC(=O)N[C@H]3OCCC[C@H]32)cc1	92.15
CCc1nn(C)c(Cl)c1CN1CCC(Cc2nncn2C)CC1	1.908
COc1cccc(-c2cc(NCc3cscn3)n(C)n2)c1	-6.796
COc1cc(C2(C(=O)NC3CCN(CC4CC4)CC3)CC2)ccc1C	28.82
c1ccc2c(N3CCCCC3Cn3cncn3)ncnc2c1 (stereo not drawn)	-5.98
Cc1nc(COCC2CNCc3nccn3C2)cs1 (stereo not drawn)	1.667
CCCN1CCc2nc(SCc3ccccc3F)[nH]c(=O)c2C1	16.02
c1ccc2oc(CCCN3CCCC3Cn3cncn3)nc2c1 (stereo not drawn)	-5.809
Cc1ccc(CNC(=O)N2CCCC(NS(C)(=O)=O)C2)cc1 (stereo not drawn)	112.9
NC(=O)NC(=O)CCn1ccc(-c2ccc(F)cc2)n1	-9.81
CCOc1ccc(N2CCCN=C2NC(=O)c2ccccc2C)cc1	-3.123
Cc1ncccc1C(=O)Nc1cccc2c1C(=O)NC2	-1.694
O=C(O)C1c2nc[nH]c2CCN1Cc1cc(-c2ccccc2)no1 (stereo not drawn)	-8.907
COCC1c2c(cnn2CC2CC2)CCN1Cc1ccc(C)o1.O=C(O)C(F)(F)F.O=C(O)C(F)(F)F (stereo not drawn)	107.5
CC(C)SCCNC(=O)c1cccc2ccnn12	5.28
CCc1nn(C)c(Cl)c1CN1CCC2(C1)CN(C)C(=O)O2 (stereo not drawn)	121.6
CCC(O)CN1CCN(C(=O)CCSC)CC1 (stereo not drawn)	1.956
CCc1cc(N2CCC(n3cc(C(=O)NC4CC4)nn3)CC2)ncn1	-11.68
COCCN(Cc1cnn(C)c1)c1nc2c(s1)c(C)nn2C	-9.354
CCOCC(=O)N1C[C@@H]2CCN(c3cnccn3)C[C@@H]2C1.O=C(O)C(F)(F)F	110.3

Structure (SMILES)	Percent Effect [%]
CC(C)Oc1cccc(CN2CCC(c3n[nH]c4ncccc34)CC2)c1	89.98
Cc1cc(N2CCCC(c3n[nH]c4ncccc34)C2)ncn1 (stereo not drawn)	73.09
CN(Cc1cc(C2CC2)[nH]n1)C(=O)C(c1cccnc1)N1CCCC1 (stereo not drawn)	5.078
CCC(=O)N1CCN(C(=O)CCn2cccn2)CC1	5.19
Cc1ccc(C(=O)N2CCC3(CCC(C(=O)NCC4CC4)O3)CC2)o1 (stereo not drawn)	101.4
CC(C)CC(=O)N1CCC2(CC1)[C@@H]1CN(C(=O)N(C)C)C[C@@H]1C(=O)N2C	-15.87
CC(C)Cc1ncc2c(n1)CN(C(=O)Cn1c(=O)oc3ccccc31)C2	-4.555
COc1ccc(NC(=O)N2CCCCC2c2ncc[nH]2)cc1 (stereo not drawn)	18.67
NC(=O)N1CCC2(CCN(C(=O)c3cccnc3)CC2)C1.O=C(O)C(F)(F)F	118.8
CN(Cc1ccco1)C[C@H]1OC[C@@H]2CCN(Cc3ccccn3)C[C@@H]21.O=C(O)C(F)(F)F.O=C(O)C(F)(F)F.O=C(O)C(F)(F)F	0.7755
CCc1cnc(N2CC3(CCN(S(=O)(=O)C4CC4)C3)C2)nc1	-6.098
COCC(=O)N(Cc1cccc(C)c1)Cc1ccccc1OC	-10.99
Cc1cccnc1[C@]1(O)CC[C@H]2CN(Cc3cccc(Cl)c3Cl)C[C@H]21.O=C(O)CC(O)(CC(=O)O)C(=O)O	135.1
COC1(CNS(=O)(=O)c2ccccc2Cl)CCSC1 (stereo not drawn)	-2.993
CN(C(=O)CNc1ccc(C#N)cc1)C1CCN(c2ccccn2)CC1	6.622
O=c1[nH]c(-c2ccccc2F)nc2c1CCNC2	-26.1
N#Cc1ccc(N2CCC3(CC2)CC(Oc2cccnc2)CO3)cc1.O=C(O)C(F)(F)F (stereo not drawn)	18.7
CC(C)(C)C(N)c1nc(-c2nnc[nH]2)no1 (stereo not drawn)	-10.11
CCCSCC(=O)N1C[C@@H]2CC[C@H](C1)N(Cc1ccccn1)C2=O	6.181
CCN1C(=O)CC(c2cnn(C)c2)C12CCN(C(=O)C1CC=CC1)CC2 (stereo not drawn)	-6.196
O=C(C1CCOCC1)N1CCC2(CC1)CC(Oc1ccccc1)CO2 (stereo not drawn)	2.022
CC(C)N1CCC(c2nccnc2Nc2cnccn2)CC1	128.3
CNC(=O)COc1cccc(CNC(=O)c2c(C)noc2C(C)C)c1	111.4
Cc1nn(C)c(C)c1C1CCCN1CCOc1cccc(C#N)c1 (stereo not drawn)	-3.583
CC(Cn1cncn1)NC(=O)NCC(C)(C)c1ccc(F)cc1 (stereo not drawn)	10.62
